Results reported in PubChem BioAssay.
Unmarked numbers belong to inactive results. For some of these results: Results with a measured potency or affinity are listed apart. The source made the active and inactive calls. Unless noted, the rule behind the calls is not given here.

Experiments:
[1] = antimalarial activity against Dd2 strain (AID 2302;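 active = growth inhibition above 50% at the single 2 µM test dose, taken to imply half-maximal potency below 2 µM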;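 note: 0% = DMSO untreated growth and 100% = chloroquine plus artemisinin killed control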); details: P. falciparum Dd2 in RBCs, LDH growth readout, 72 h; at 2 µM; stronger effect = higher value
[2] = HepG2 cytotoxicity, primary screen, cytotoxicity control for P. falciparum antimalarial project, cell-based, ATP luminescence (AID 2303;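 active = inhibition above 50%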;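 note: 0% = DMSO wells and 100% = digitonin-killed cells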); details: HepG2 viability, 24-48 h, at 10 µM, stronger effect = higher value
[3] = biological target: L-lactate dehydrogenase (Plasmodium falciparum (isolate CDC / Honduras)) (UniProt Q27743); assay: PfLDH activity inhibition – cell lysate, 3D7 strain, counter-screen for P. falciparum growth inhibition project (AID 2304);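 note: 0% = vehicle and 100% = reference inhibitor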; details: P. falciparum 3D7 crude extract, LDH APAD/NBT absorbance; at 2 µM; stronger effect = higher value
Chain of L-lactate dehydrogenase (Plasmodium falciparum (isolate CDC / Honduras)) (Q27743 whole entry, looked up): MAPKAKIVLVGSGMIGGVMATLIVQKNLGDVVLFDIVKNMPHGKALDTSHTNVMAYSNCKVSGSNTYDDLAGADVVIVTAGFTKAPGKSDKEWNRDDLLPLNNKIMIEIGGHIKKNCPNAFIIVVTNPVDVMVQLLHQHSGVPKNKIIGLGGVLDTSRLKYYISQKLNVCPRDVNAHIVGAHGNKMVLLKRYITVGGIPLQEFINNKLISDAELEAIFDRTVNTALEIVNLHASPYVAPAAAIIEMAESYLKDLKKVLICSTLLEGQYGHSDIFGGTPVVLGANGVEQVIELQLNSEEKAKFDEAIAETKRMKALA

[4] = inhibition of 3D7 malaria parasite growth – strain 3D7 (AID 2306);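 note: 0% = DMSO wells and 100% = chloroquine plus artemisinin control wells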; details: P. falciparum 3D7 erythrocytic growth, LDH absorbance, 72 h; at 2 µM; stronger effect = higher value
[5] = biological target: Plasmodium falciparum protein kinase 6 (PK6, PF3D7_1337100) (UniProt Q8IDW1); assay: PfPK6 kinase inhibitors, biochemical, TCAMS library (AID 1159586); details: recombinant PfPK6, Kinase-Glo ATP depletion luminescence
Chain of Plasmodium falciparum protein kinase 6 (PK6, PF3D7_1337100) (Q8IDW1 1-305): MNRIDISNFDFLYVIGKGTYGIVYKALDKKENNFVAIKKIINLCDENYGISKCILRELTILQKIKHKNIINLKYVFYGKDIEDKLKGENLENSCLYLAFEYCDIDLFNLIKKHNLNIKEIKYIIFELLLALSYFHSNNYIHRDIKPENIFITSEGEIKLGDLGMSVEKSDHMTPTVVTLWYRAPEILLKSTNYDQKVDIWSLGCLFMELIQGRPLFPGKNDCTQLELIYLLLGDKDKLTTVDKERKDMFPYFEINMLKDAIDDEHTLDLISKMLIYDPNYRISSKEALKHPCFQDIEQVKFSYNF

[6] = biological target: Protein kinase 7 (PK7), Plasmodium falciparum 3D7 (PF3D7_0213400) (UniProt Q7YTF7); assay: inhibition of Plasmodium PK7 catalytic activity – biochemical, TCAMS antimalarial set, Kinase-Glo luminescence (AID 1159587); details: recombinant PfPK7, Kinase-Glo ATP depletion luminescence
Chain of Protein kinase 7 (PK7), Plasmodium falciparum 3D7 (PF3D7_0213400) (Q7YTF7 1-343): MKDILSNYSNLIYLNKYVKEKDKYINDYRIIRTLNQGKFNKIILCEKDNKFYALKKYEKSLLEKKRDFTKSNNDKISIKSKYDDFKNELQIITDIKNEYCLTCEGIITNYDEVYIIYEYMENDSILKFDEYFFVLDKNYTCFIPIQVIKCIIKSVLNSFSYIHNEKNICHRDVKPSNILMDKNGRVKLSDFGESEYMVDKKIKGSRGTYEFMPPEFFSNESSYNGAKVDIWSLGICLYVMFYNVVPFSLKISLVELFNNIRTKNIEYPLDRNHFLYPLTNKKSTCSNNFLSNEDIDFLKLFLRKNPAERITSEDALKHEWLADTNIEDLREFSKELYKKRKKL

[7] = biological target: Calcium-dependent protein kinase 4 (Plasmodium falciparum (isolate 3D7)) (UniProt Q8IBS5); assay: PfCDPK4 kinase inhibitors, biochemical, TCAMS library (AID 1159588; cut-off not given, nearly all actives have IC50 up to about 0.91 µM); details: recombinant PfCDPK4, Kinase-Glo ATP depletion luminescence
Chain of Calcium-dependent protein kinase 4 (Plasmodium falciparum (isolate 3D7)) (Q8IBS5 whole entry, looked up): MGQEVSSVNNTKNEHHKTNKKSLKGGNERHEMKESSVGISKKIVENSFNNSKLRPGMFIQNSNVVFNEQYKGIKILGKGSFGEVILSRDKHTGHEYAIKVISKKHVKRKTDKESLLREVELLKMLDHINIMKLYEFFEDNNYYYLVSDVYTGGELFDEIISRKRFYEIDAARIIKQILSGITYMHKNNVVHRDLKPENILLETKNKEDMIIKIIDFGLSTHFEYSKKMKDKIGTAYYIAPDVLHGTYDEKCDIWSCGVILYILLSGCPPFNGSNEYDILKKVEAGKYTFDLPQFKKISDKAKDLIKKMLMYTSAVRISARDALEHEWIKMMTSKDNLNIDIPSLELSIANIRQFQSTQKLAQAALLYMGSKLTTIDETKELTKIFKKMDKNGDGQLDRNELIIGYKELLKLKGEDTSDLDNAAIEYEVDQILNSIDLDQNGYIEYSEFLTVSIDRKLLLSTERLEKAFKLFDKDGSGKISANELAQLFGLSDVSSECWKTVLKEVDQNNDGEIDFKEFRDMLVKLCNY

SMILES	growth inhibition [1]	inhibition [2]	inhibition [3]	growth inhibition [4]	outcome [5]	outcome [6]	outcome [7]
CC(c1cccc(Nc2nccc(-c3c(-c4cccc(NC(=O)c5c(F)cccc5F)c4)nn4ccccc34)n2)c1)S(C)(=O)=O (stereo not given)	99% (active)	76% (active)	-6%	98% (active)	inactive	inactive	–
O=C(Nc1cccc(-c2nn3ncccc3c2-c2ccnc(Nc3cccc(-c4cnco4)c3)n2)c1)c1c(F)cccc1F	98% (active)	96% (active)	2%	97% (active)	inactive	inactive	–
COc1ccc(-c2cnc3ccc(NC4CCC(O)CC4)nn23)cn1 (stereo not given)	73% (active)	54% (active)	4%	98% (active)	inactive	inactive	inactive
Cc1cccc(Nc2nc(N[C@@H]3CCCNC3)nc3cc[nH]c(=O)c23)c1	98% (active)	55% (active)	1%	99% (active)	inactive	inactive	–
CC(C)(CNCc1ccc(OC(F)(F)F)cc1)c1nc(-c2ccc(Cl)c(O)c2)c(-c2ccncc2)[nH]1	99% (active)	38%	-2%	102% (active)	inactive	inactive	inactive
CC(C)(CN)c1cc(-c2ccc(Cl)c(O)c2)c(-c2ccncc2)o1	97% (active)	44%	7%	92% (active)	inactive	inactive	–
CCn1c(-c2nonc2N)nc2c(-c3cccc(NC(=O)Nc4ccccc4Cl)c3)ncc(OCCCN)c21	74% (active)	2%	-4%	99% (active)	inactive	inactive	–
O=C(Nc1cccc(-c2nn3ccccc3c2-c2ccnc(Nc3cccc(-c4cnco4)c3)n2)c1)C1CCCCC1	99% (active)	71% (active)	-4%	95% (active)	inactive	inactive	–
COCCNCc1cccc(-c2ccc3c(Nc4ccc(Oc5cccnc5)cc4)ccnc3c2)c1	99% (active)	58% (active)	-5%	100% (active)	inactive	inactive	inactive
CS(=O)(=O)CCNCc1cccc(-c2ccc3c(Nc4cc(O)c(Cl)cc4F)ccnc3c2)c1	100% (active)	9%	-7%	101% (active)	inactive	inactive	inactive
CN1CCN(Cc2ccc(-c3ccc4c(Nc5cc(O)c(Cl)cc5F)ccnc4c3)o2)CC1	99% (active)	2%	-4%	100% (active)	inactive	inactive	inactive
COCCNCc1ncsc1-c1ccc2c(Nc3cc(O)c(Cl)cc3F)ccnc2c1	92% (active)	0%	-5%	101% (active)	inactive	inactive	inactive
CCn1c(-c2nonc2N)nc2c(-c3cccc(NC(=O)Nc4ccccc4OC)c3)ncc(OCCCN)c21	58% (active)	84% (active)	-2%	92% (active)	inactive	inactive	–
NCCCOc1cnc(-c2ccccc2)c2nc(-c3nonc3N)n(CCc3ccccc3)c12	86% (active)	56% (active)	-4%	93% (active)	inactive	inactive	inactive
Oc1cccc(Nc2ccnc3cc(-c4nccs4)ccc23)c1	–	-10%	-7%	98% (active)	inactive	inactive	inactive
COc1cccc(CNCC(C)(C)c2nc(-c3ccc(Cl)c(O)c3)c(-c3ccncc3)[nH]2)c1	98% (active)	74% (active)	-9%	101% (active)	inactive	inactive	inactive
CCn1c(-c2nonc2N)nc2c(-c3cccc(NC(=O)NC45CC6CC(CC(C6)C4)C5)c3)ncc(OCCCN)c21	63% (active)	100% (active)	-2%	94% (active)	inactive	inactive	–
O=C(NCCCN1CCCCC1)c1ccc(Nc2nccc(Nc3ccc(Oc4ccccc4)cc3)n2)cc1	61% (active)	30%	-3%	100% (active)	inactive	inactive	inactive
COc1cccc(Nc2nccc(-c3c(-c4cccc(NC(=O)c5c(F)cccc5F)c4)nn4ccccc34)n2)c1	98% (active)	35%	-2%	98% (active)	inactive	inactive	inactive
CN(C)CCN(C)Cc1ccc(-c2ccc3c(Nc4ccc(Oc5ccccc5)cc4)ccnc3c2)o1	100% (active)	5%	-4%	100% (active)	inactive	inactive	inactive
CC(C)(CNC(=O)C1CCN(CCOCc2ccccc2)CC1)c1nc(-c2ccc(Cl)c(O)c2)c(-c2ccncc2)[nH]1	18%	11%	-14%	101% (active)	inactive	inactive	inactive
CCn1c(-c2nc(-c3ccnc(N4CCN(C)CC4)c3)cnc2N)nc2cc(S(C)(=O)=O)ccc21	76% (active)	44%	-1%	101% (active)	inactive	inactive	inactive
